USP10 inh: inhibitors of human USP10 deubiquitinase. Ubiquitin carboxyl-terminal hydrolase 10 (Homo sapiens), Q14694. purified USP10, Ub-rhodamine fluorescence, 60 min. inhibition, % at 20 µM. 47,000 tested, 1.1% active. AID 1645856, 2021
USP8 block: inhibitors of human USP8 deubiquitinase | purified USP8, Ub-rhodamine cleavage fluorescence, 30 min | inhibition, % at 20 µM | 47,000 tested, 4.2% active | AID 1645853, 2021
OTUD3 inh: inhibitors of human OTUD3 deubiquitinase; 47,000 tested, 0.7% active; inhibition, % at 25 µM; purified OTUD3, Ub-rhodamine fluorescence, 2 h
Target sequence (Q5T2D3 whole entry, looked up): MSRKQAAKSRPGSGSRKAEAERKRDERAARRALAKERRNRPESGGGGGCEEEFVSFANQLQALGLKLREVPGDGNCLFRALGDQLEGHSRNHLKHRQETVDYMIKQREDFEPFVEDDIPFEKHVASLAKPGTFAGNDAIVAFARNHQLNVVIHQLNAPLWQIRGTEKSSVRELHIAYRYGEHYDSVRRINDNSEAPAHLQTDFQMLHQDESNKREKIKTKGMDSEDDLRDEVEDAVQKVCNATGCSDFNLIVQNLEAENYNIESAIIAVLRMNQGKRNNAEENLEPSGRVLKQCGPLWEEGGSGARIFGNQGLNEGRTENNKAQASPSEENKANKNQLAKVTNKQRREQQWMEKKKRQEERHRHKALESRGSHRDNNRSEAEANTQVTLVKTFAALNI
UCHL1 block: inhibitors of human UCHL1 deubiquitinase | Ubiquitin carboxyl-terminal hydrolase isozyme L1 (Homo sapiens), P09936 | purified UCHL1, Ub-rhodamine cleavage fluorescence | inhibition, % at 20 µM | 47,000 tested, 0.2% active
USP7 inh: inhibitors of human USP7 deubiquitinase; AID 1645854, 2021; 47,000 tested, 0.3% active; Ubiquitin carboxyl-terminal hydrolase 7 (Homo sapiens), Q93009; purified USP7, Ub-rhodamine cleavage fluorescence; inhibition, % at 20 µM
USP17 block: inhibitors of human USP17 deubiquitinase | purified USP17, Ub-rhodamine cleavage fluorescence, 3 h | inhibition, % at 50 µM | 47,000 tested, 6.5% active | AID 1645855, 2021 | Ubiquitin carboxyl-terminal hydrolase 17-like protein 5 (Homo sapiens), A8MUK1
The depositor's hits bear a star; . = not tested or not shown. This is a sample that favours compounds with a hit; in the whole collection about 9.2% have one here. Rule as the data show it: active = inhibition above about 30%; inactive = the rest.

SMILES | USP10 inh | USP8 block | OTUD3 inh | UCHL1 block | USP7 inh | USP17 block
O=C(Cn1cnc(S(=O)(=O)N2CCCC2)c1)NCc1ccc(Cl)cc1 | -2 | -3 | -1 | -3 | -3 | -9
Cc1nc2ccn(Cc3cccs3)c(=O)c2cc1C(=O)NCC1CCCO1 (configuration not stated) | 2 | 15 | 19 | 0 | 2 | 3
Cc1nc2sccn2c1-c1nc(-c2cc(Cl)ccc2Cl)cs1 | 0 | 5 | 11 | 2 | 2 | 49*
FC(F)(F)c1cnc(-c2cc(-c3ccn[nH]3)on2)c(Cl)c1 | 0 | -13 | -9 | 1 | -8 | -14
COc1ccc(Cn2nccc2NC(=O)C(C)Oc2ccc(C)c(C)c2)cc1 (configuration not stated) | 1 | 5 | 0 | -1 | -8 | 63*
Cn1c(COc2ccccc2)nnc1SCC(=O)Nc1ccc(N2CCOCC2)cc1 | 1 | 16 | 14 | -2 | 0 | 22
COc1ccc(Cc2nnc(Nc3ccccc3)[nH]c2=O)cc1OC | 0 | 2 | 0 | -1 | 1 | 1
O=C(Nc1cc(F)c2nc(N3CCOCC3)ccc2c1)C1CCC1 | 0 | 78* | -8 | 3 | -4 | 42*
O=C(Nc1ccc(F)cc1F)c1cc(-c2ccccn2)n[nH]1 | 13 | 52* | -3 | 5 | 12 | 9
COc1ccc(S(=O)(=O)N(CC(=O)Nc2cccnc2)c2ccc(F)cc2)cc1OC | 2 | 2 | 6 | 5 | 2 | 6
CC(=O)Nc1cc(C(=O)N(Cc2ccco2)C2CCCC2)ccc1F | 1 | 4 | 7 | -3 | -2 | -6
O=C(NCc1cccnc1)c1c2c(NCC3CC3)ncnc2n2ccccc12 | -2 | 68* | -25 | -11 | -26 | 31*
O=C(CSc1ncnc2c1oc1ccccc12)Nc1ccc2c(c1)OCCO2 | 12 | 1 | 1 | 0 | 2 | 65*
Fc1cccc(-n2cc(-c3noc(-c4ccccn4)n3)nn2)c1 | 4 | 8 | 14 | 1 | -1 | 30*
Cn1c(NC(=O)c2ccc(Cl)cc2)c(-c2ccccc2)c(=O)c2ccccc21 | 2 | -2 | -2 | -1 | 2 | 4
O=C(O)C1CCN(Cc2c(-c3ccccc3)nc3ccccn23)CC1 | -1 | -1 | -6 | -5 | -4 | -20
Cc1cccc(NC(=O)N2CCCn3c(nc4ccccc43)C2)c1 | 0 | -4 | -1 | 0 | 0 | .
Cc1nc(N2CCC(C)CC2)ncc1-c1cc(=O)[nH]c(Nc2nc3ccccc3o2)n1 | 0 | 12 | 12 | 2 | 3 | 34*
O=C1CC(c2ccc(F)cc2)Cc2nc(N3CCc4ccccc4C3)ncc21 (configuration not stated) | 11 | 5 | 2 | 5 | 2 | 11
CN(C(=O)COc1ccccc1-c1nnc(-c2ccccc2)o1)c1ccccc1 | 0 | 10 | 16 | 3 | 2 | 9
Cc1ccccc1CNC(=O)CCn1cnc2ccccc2c1=O | -1 | 8 | 3 | -1 | -29 | -32
CNC(=O)Cn1cnc2c(c(C)c(C)n2-c2ccc(Cl)cc2)c1=O | -1 | 0 | 3 | -3 | -28 | 50*
Cc1ccc(NC(=O)N2CCC3(CC2)Nc2ccccc2-n2cccc23)cc1 | 1 | -202 | -2 | 6 | -27 | -8
c1ccc(OCc2nc(-c3ccn4cnnc4c3)no2)cc1 | -4 | -2 | -10 | -4 | -14 | -1
Cc1ccc(C(=O)Nc2c(-c3ccc4c(c3)OCO4)c(=O)c3ccccc3n2C)cc1 | 24 | 41* | 8 | 10 | -2 | 37*
SMILES | USP10 inh | USP8 block | OTUD3 inh | UCHL1 block | USP7 inh | USP17 block
O=C(CCCC1=NS(=O)(=O)c2ccccc2N1)Nc1ccc(Cl)c(Cl)c1 | 3 | 0 | 12 | -1 | 3 | 34*
O=S(=O)(c1ccc(F)cc1)N1CCCC1c1ccnc(Nc2cnccn2)n1 (configuration not stated) | -5 | 0 | 12 | -1 | -2 | 47*
COC(=O)c1ccc(NC(=O)C[n+]2cc(-c3ccc(Cl)cc3)n3c2CCC3)cc1 | -1 | 0 | 2 | -3 | -4 | -15
Cc1ccc(Cn2c(CCNC(=O)c3ccc(Cl)cc3)nc3ccccc32)cc1 | 14 | 17 | 2 | -3 | -5 | 68*
CCN1CCN(c2ncc(-c3cc(=O)[nH]c(N4CCCC4)n3)c(C)n2)CC1 | 5 | 11 | 0 | 2 | 7 | 10
CCOC(=O)c1ccc2ncc3c(-c4ccccc4)nn(-c4ccc(C)cc4)c3c2c1 | 1 | 9 | 7 | 3 | 5 | 10
O=C(OCC(=O)c1cccs1)c1ccc(Cl)cc1 | 3 | 0 | 2 | 0 | -10 | 1
CCOC(=O)c1noc2nc(C)nc(NCc3ccc(OC)cc3)c12 | 3 | 40* | -2 | 0 | 0 | .
O=C(NC1CCC1)[C@H]1C[C@@H]2CN(C(=O)NCc3ccccc3)C[C@H]1O2 | -1 | -19 | -3 | -4 | 0 | 4
O=C(Nc1ccc(Cl)cc1)C1CCN(c2nc3nc[nH]c(=O)c3s2)CC1 | 2 | -4 | -5 | -4 | -3 | -5
Cc1cc(NC(=O)c2cc(-c3cccnc3)n[nH]2)ccc1Br | 38* | 98* | 18 | 16 | 39* | 33*
COc1ccc(Cl)cc1C(=O)Nc1cnc(N2CCOCC2)nc1 | -10 | -15 | -8 | -7 | -36 | .
O=C(NCc1ccc(Br)cc1)c1cc(-c2cccnc2)n[nH]1 | 21 | 90* | 10 | 3 | 29 | 37*
O=C(Nc1ccccc1N1CCCCC1)C(c1ccccc1)c1ccccc1 | 9 | -1 | 8 | 1 | 7 | .
Cc1cc2nc(-c3ccc(SCc4ccccn4)nc3)[nH]c2cc1C | -5 | 6 | -9 | -10 | -8 | 57*
O=C(Nc1ccccc1F)C1CCCN(S(=O)(=O)Cc2ccc(F)cc2)C1 (configuration not stated) | 3 | -8 | -1 | 0 | -2 | -2
c1ccc2ncc(CN3CCC[C@H]3c3nc(-c4ccc(-n5ccnc5)nc4)no3)cc2c1 | -3 | 14 | -7 | -1 | -2 | 41*
O=C(CCCc1nnc2c(=O)n(-c3cccc(F)c3)ccn12)Nc1ccccc1 | 16 | 47* | -17 | 9 | 19 | 38*
CCc1nc2ccccc2c(C(=O)OCC(=O)c2ccccc2)c1C | -1 | -1 | 3 | -1 | 3 | -4
